From PubChem BioAssay (Tox21)
Where “and” joins values, the source holds several entries; their conditions need not be identical. Identical values can stand only once. Results filed as inconclusive are left out. Entries that show only a call come without a potency. A structure can be active in one record and inactive in another. Calls of active or inactive are those of the source. Calls follow the shape of the dose curve; as a rule, active = well fitted inhibition curve with a large enough effect in the repeat runs; inconclusive = weak or mixed curves; inactive = no such curve, though single readings can be large or run the other way.

Biological target: Estrogen receptor (Homo sapiens) (UniProt P03372)
Sequence (P03372 whole entry, looked up): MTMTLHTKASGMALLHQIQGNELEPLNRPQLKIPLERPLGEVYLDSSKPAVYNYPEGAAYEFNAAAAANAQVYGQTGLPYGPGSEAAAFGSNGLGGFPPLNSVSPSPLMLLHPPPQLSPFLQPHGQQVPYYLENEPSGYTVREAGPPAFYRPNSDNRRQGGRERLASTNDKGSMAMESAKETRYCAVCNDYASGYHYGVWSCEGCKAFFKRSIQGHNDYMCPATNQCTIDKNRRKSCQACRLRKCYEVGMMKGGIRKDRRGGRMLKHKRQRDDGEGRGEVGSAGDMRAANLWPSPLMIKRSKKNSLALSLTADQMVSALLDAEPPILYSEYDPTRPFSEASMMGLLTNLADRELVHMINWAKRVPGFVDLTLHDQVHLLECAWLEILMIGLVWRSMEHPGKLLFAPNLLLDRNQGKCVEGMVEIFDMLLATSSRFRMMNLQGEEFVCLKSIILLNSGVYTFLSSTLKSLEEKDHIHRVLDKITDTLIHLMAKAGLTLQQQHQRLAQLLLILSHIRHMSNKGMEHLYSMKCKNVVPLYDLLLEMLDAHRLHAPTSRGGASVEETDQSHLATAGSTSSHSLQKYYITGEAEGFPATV
Experiment: qHTS assay to identify small molecule antagonists of the estrogen receptor alpha (ER-alpha) signaling pathway using the BG1 cell line in the presence of 0.1 nM 17-beta-estradiol (AID 1259244); also: nearly all actives have a fitted effect of over 50% in size
Conditions: VM7Luc4E2 (BG1) ERE-luciferase, antagonist mode, 0.1 nM E2, 22 h; series mostly up to 92.4 µM; activity change, negative = inhibition: at the top concentration
From the text: National Center for Advancing Translational Sciences [NCATS]
NIH Chemical Genomics Center [NCGC]
U.S. Environmental Protection Agency [EPA]
National Institutes of Environmental Health Sciences [NIEHS]
National Toxicology Program [NTP]
U.S. Food and Drug Administration [FDA]
Estrogen receptor (ER), a member of the nuclear hormone receptor plays an important role in development, metabolic homeostasis and reproduction. Two subtypes of ER, ER-alpha and ER-beta, have similar expression patterns with some uniqueness in both types. Endocrine disrupting chemicals (EDCs) and their interactions with steroid hormone receptors like ER causes disruption of normal endocrine function. Therefore, it is important to understand the effect of environmental chemicals in ER signaling pathway. For identifying ER antagonists, VM7Luc4E2 cell line was used to screen against Tox21 compound libraries.
VM7Luc4E2 cell line (provided by Denison MS, University of California) endogenously express full-length ER-alpha and is stably transfected with a plasmid containing four estrogen responsive elements (ERE) upstream of a luciferase reporter gene. The current screening for identification of ER-alpha inhibitors against Tox21 compound libraries used lower concentration (0.1 nM) of 17beta-Estradiol as a stimulator.
Tox21 Assay Protocol Summary:
VM7Luc4E2 cells were cultured in phenol red free assay medium containing 10% charcoal stripped FBS for 5 days prior to the assay. The cells were dispensed at 4,000 cells/well in 4 uL of assay medium into white wall/solid-bottom 1536-well plates (Corning Life Sciences, Corning, NY) using a Multidrop Combi (ThermoFisher Scientific, Waltham, MA) dispenser. After the assay plates were incubated at 37C and 5% CO2 for 24 hr, 23 nL of compounds dissolved in DMSO, positive controls or DMSO only was transferred to the assay plates by a Pintool station (Kalypsys, San Diego, CA). The transfer of compounds was followed by the addition of 1 uL of 0.1 nM (final concentration) agonist (17beta-Estradiol)/assay medium using a Flying Reagent Dispenser (FRD, Aurora Discovery, San Diego, CA). The plates were incubated at 37C and 5% CO2 for 22 hr. For luciferase reporter gene assay, 4 uL of ONE-Glo reagent (Promega Corporation, Madison, WI) was added to each well using the FRD and after 30 min incubation at room temperature luminescence intensity was measured using ViewLux plate reader (PerkinElmer, Shelton, CT).
Potency is read from the fitted curve at half-maximal effect.

Row | Structure (SMILES) | activity change, negative = inhibition | Potency
1 | CCCCCCCCC(=O)NCc1ccc(O)c(OC)c1 | 2.5% [at 42.5 µM] (inactive) | –
2 | CC(C)Oc1cc(-n2nc(C(C)(C)C)oc2=O)c(Cl)cc1Cl | – | 61.1 µM (active)
3 | COP(=S)(OC)Oc1ccc([N+](=O)[O-])cc1 | – | inactive
4 | c1cc(OCC2CO2)ccc1Cc1ccc(OCC2CO2)cc1 (stereo not given) | – | inactive
5 | Cc1ccccc1[N+](=O)[O-] | – | inactive
6 | O=C(NC(=O)c1c(F)cccc1F)Nc1ccc(Cl)cc1 | – | inactive
7 | O=C(Nc1ccc(Br)cc1)c1cc(Br)cc(Br)c1O | – | 6.83 µM (active) and 10.9 µM (active)
8 | CNC(=O)N(C)c1nnc(C(C)(C)C)s1 | – | inactive
9 | N#CC(Br)Br | – | inactive
10 | CCN(CC)C(=O)SCc1ccc(Cl)cc1 | – | inactive
11 | c1ccc(P(c2ccccc2)c2ccccc2)cc1 | – | inactive
12 | O=c1oc2ccccc2c(O)c1C(CC(O)c1ccc(-c2ccc(Br)cc2)cc1)c1ccccc1 (stereo not given) | -0.791% [at 42.5 µM] (inactive) | –
13 | CCCCC(CC)COC(=O)Cl (stereo not given) | – | inactive
14 | NC(=S)Nc1ccccc1 | – | 27.8 µM (active) and inactive
15 | CCCCCCCCOC(=O)c1ccccc1C(=O)OCCCCCCCC | – | inactive
16 | O=S(=O)(Oc1ccc(Cl)cc1)c1ccc(Cl)cc1 | – | inactive
17 | NCc1cccnc1 | – | inactive
18 | O=[N+]([O-])c1ccc(O)c([N+](=O)[O-])c1 | – | 48.8 µM (active) and 48.6 µM (active)
19 | C[C@]12CCC(=O)C(O)=C1CC[C@@H]1[C@@H]2CC[C@]2(C)C(=O)CC[C@@H]12 | – | inactive
20 | Nc1c(Cl)cc([N+](=O)[O-])cc1Cl | – | inactive and 27.3 µM (active)

Row | Structure (SMILES) | activity change, negative = inhibition | Potency
21 | Nc1ccncc1 | – | inactive
22 | O=[N+]([O-])c1c(Cl)c(Cl)c(Cl)c(Cl)c1Cl | – | inactive
23 | Cc1c(COC(=O)[C@@H]2[C@H](/C=C(\Cl)C(F)(F)F)C2(C)C)cccc1-c1ccccc1 | – | inactive
24 | CNC(=O)Oc1cccc2c1OC(C)(C)O2 | – | inactive
25 | CCOc1cc(Oc2ccc(C(F)(F)F)cc2Cl)ccc1[N+](=O)[O-] | -10.2% (inactive) | –
26 | COc1ccc(C=O)cc1 | – | inactive
27 | COC(=O)c1sccc1S(=O)(=O)NC(=O)Nc1nc(C)nc(OC)n1 | – | inactive
28 | CCC(=O)O[C@H]1CC[C@H]2[C@@H]3CCC4=CC(=O)CC[C@]4(C)[C@H]3CC[C@]12C | – | inactive
29 | c1ccc(-c2cccc(-c3ccccc3)c2)cc1 | – | inactive
30 | NNC(=S)NN | – | inactive
31 | O=P(Oc1ccccc1)(Oc1ccccc1)Oc1ccccc1 | – | inactive
32 | C#CCOS(=O)OC1CCCCC1Oc1ccc(C(C)(C)C)cc1 (stereo not given) | – | 8.64 µM (active) and 15.4 µM (active)
33 | c1nc[nH]n1 | – | inactive
34 | Nc1cccnc1 | – | inactive
35 | OCC(O)CO | – | inactive
36 | CC(C)=CC1C(C(=O)OCc2coc(Cc3ccccc3)c2)C1(C)C (stereo not given) | – | inactive
37 | O=[N+]([O-])c1cccc2ccccc12 | – | inactive
38 | O=P(O)(O)CCCl | – | inactive
39 | CCCCCCOC(=O)c1ccccc1C(=O)OCCCCCC | – | inactive
40 | CCN(N=O)C(N)=O | – | inactive
